# Assay results as given in PubChem BioAssay (EPA / NIEHS).
# Records with an inconclusive call do not appear. Active and inactive are the calls of the source. How the source made its calls, unless noted: active means hit-call score of the fitted dose curve at least 0.9, where 1 is the maximum; inactive means score below 0.9.
# Columns and labels:
# [1] = read-out: Interleukin-8 (IL8), CXCL8 (gene 3576); experiment: BSK_3C_IL8: BioMAP Diversity Plus: 3C Assay for Interleukin-8 (IL8) Biomarker Activity (AID 2283020); conditions: primary human endothelial cells (HUVEC); actives raise or lower the signal
# Method in brief: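 Primary human umbilical vein endothelial cells (3C system) were exposed to test chemical for 24 h, then IL-8 was quantified by ELISA. Responses were fitted bidirectionally against DMSO vehicle as baseline.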
# [2] = read-out: Monokine induced gamma interferon (MIG), CXCL9 (gene 4283); experiment: BSK_3C_MIG: BioMAP Diversity Plus: 3C Assay for Monokine induced gamma interferon (MIG) Biomarker Activity (AID 2283021); conditions: primary human endothelial cells (HUVEC); actives raise or lower the signal
# Method in brief: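 Primary human umbilical vein endothelial cells in the 3C system were exposed to chemical for 24 h, after which MIG was quantified by ELISA. Activity was fitted bidirectionally against DMSO as negative control and baseline.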
# [3] = BSK_3C_SRB: Viability Assessment in the BioMAP Diversity Plus: 3C Assay (AID 2283023); conditions: primary human endothelial cells (HUVEC);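 further: cells read 24 h after compound dosing; fitted both ways against DMSO so a hit may be signal rise or drop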
# Method in brief: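 Overt cytotoxicity is gauged in parallel confluent HUVEC cultures by SRB total-protein staining at the time of biomarker measurement, 24 h after dosing. Gain or loss of signal is fitted versus DMSO.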
# [4] = BSK_3C_Vis: BioMAP Diversity Plus: 3C Assay for Morphology Visualization (AID 2283025); conditions: primary human endothelial cells (HUVEC);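 further: fitted both ways so gain or loss versus DMSO counts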
# Method in brief: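 Human umbilical vein endothelial cells in the 3C system were imaged by light microscopy 24 h after chemical dosing to record cell morphology. Activity was fitted bidirectionally against DMSO as negative control and baseline; the endpoint serves as a background control.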
# [5] = BSK_4H_SRB: Viability Assessment in the BioMAP Diversity Plus: 4H Assay (AID 2283027); conditions: primary human endothelial cells (HUVEC);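 further: cells exposed to compound for 24 h before staining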;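 on AC50: curves fitted both ways versus DMSO so AC50 may be loss or gain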
# Method in brief: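 Absorbance at 560 nm of SRB-stained total protein served as the viability read-out in confluent primary human umbilical vein endothelium 24 h after chemical treatment. Curves were fitted bidirectionally against DMSO as negative control.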
# [6] = BSK_BE3C_SRB: Viability Assessment in the BioMAP Diversity Plus: BE3C Assay (AID 2283028); conditions: primary human bronchial epithelial cells;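 on AC50: fitted both ways so AC50 may mark signal gain or loss versus DMSO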
# Method in brief: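 SRB total-protein staining (0.1%, after TCA fixation) of chemically dosed human bronchial epithelial primary cells at 24 h; DMSO serves as the negative control for bidirectional curve fitting.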
# [7] = read-out: Thrombomodulin, THBD (gene 7056); experiment: BSK_3C_Thrombomodulin: BioMAP Diversity Plus: 3C Assay for Thrombomodulin Biomarker Activity (AID 2283029); conditions: primary human endothelial cells (HUVEC); actives raise or lower the signal
# Method in brief: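 Primary human umbilical vein endothelial cells (3C system) were exposed to chemical for 24 h, then thrombomodulin levels were measured by ELISA. Activity was fitted bidirectionally against the DMSO negative control as baseline.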
# [8] = read-out: Urokinase-type plasminogen activator receptor (uPAR), PLAUR (gene 5329); experiment: BSK_4H_uPAR: BioMAP Diversity Plus: 4H Assay for Urokinase-type plasminogen activator receptor (uPAR) Biomarker Activity (AID 2283030); conditions: primary human endothelial cells (HUVEC); actives raise or lower the signal
# Method in brief: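 Endpoint derived via bidirectional curve fitting against DMSO baseline; readout was ELISA detection of uPAR on umbilical vein endothelial cells at 24 h post-treatment, with SRB-stained parallel cultures assessing cytotoxicity.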
# [9] = read-out: Human Leukocyte Antigen - DR isotype (HLADR), HLA-DRA (gene 3122); experiment: BSK_BE3C_HLADR: BioMAP Diversity Plus: BE3C Assay for Human Leukocyte Antigen - DR isotype (HLADR) Biomarker Activity (AID 2283032); conditions: primary human bronchial epithelial cells; actives raise or lower the signal
# Method in brief: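 Human primary bronchial epithelial cells in the BE3C system were exposed to chemicals for 24 h, after which HLA-DR levels were quantified by ELISA. Activity was fitted bidirectionally, gain or loss of signal, against DMSO as negative control and baseline.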
# [10] = read-out: Vascular cell adhesion molecule 1 (VCAM1), VCAM1 (gene 7412); experiment: BSK_4H_VCAM1: BioMAP Diversity Plus: 4H Assay for Vascular cell adhesion molecule 1 (VCAM1) Biomarker Activity (AID 2283033); conditions: primary human endothelial cells (HUVEC); actives raise or lower the signal;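 on outcome: cell-surface VCAM-1 protein measured by ELISA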
# Method in brief: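 Primary human umbilical vein endothelial cells were exposed to chemicals for 24 h, after which VCAM-1 was quantified by ELISA. Responses were fitted bidirectionally against DMSO as negative control and activity baseline.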
# [11] = read-out: Interferon-gamma inducible Protein 10 (IP10), CXCL10 (gene 3627); experiment: BSK_BE3C_IP10: BioMAP Diversity Plus: BE3C Assay for Interferon-gamma inducible Protein 10 (IP10) Biomarker Activity (AID 2283034); conditions: primary human bronchial epithelial cells; actives raise or lower the signal
# Method in brief: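 Human primary bronchial epithelial cells were exposed to chemicals for 24 hours, after which IP-10 levels were measured by ELISA. Data were fitted bidirectionally against DMSO, which served as the negative control and activity baseline.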
# [12] = read-out: Monokine induced gamma interferon (MIG), CXCL9 (gene 4283); experiment: BSK_BE3C_MIG: BioMAP Diversity Plus: BE3C Assay for Monokine induced gamma interferon (MIG) Biomarker Activity (AID 2283035); conditions: primary human bronchial epithelial cells; actives raise or lower the signal;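 on outcome: MIG protein measured by ELISA in BE3C cultures after 24 h of dosing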
# Method in brief: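 MIG level was determined by ELISA after 24 h chemical treatment of primary human bronchial epithelial cells. Values were fitted bidirectionally with DMSO as the negative control and activity baseline.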
# [13] = read-out: Transforming growth factor beta 1 (TGFb1), TGFB1 (gene 7040); experiment: BSK_BE3C_TGFb1: BioMAP Diversity Plus: BE3C Assay for Transforming growth factor beta 1 (TGFb1) Biomarker Activity (AID 2283036); conditions: primary human bronchial epithelial cells; actives raise or lower the signal
# Method in brief: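 Human primary bronchial epithelial cells (BE3C system) were dosed with chemical and TGF-b1 levels measured by ELISA at 24 h. Activity was fitted bidirectionally relative to DMSO negative control as baseline.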
# [14] = read-out: Plasminogen activator inhibitor-1 (PAI1), SERPINE1 (gene 5054); experiment: BSK_BE3C_PAI1: BioMAP Diversity Plus: BE3C Assay for Plasminogen activator inhibitor-1 (PAI1) Biomarker Activity (AID 2283037); conditions: primary human bronchial epithelial cells; actives raise or lower the signal
# Method in brief: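 Human primary bronchial epithelial cells were exposed to chemical for 24 h, then PAI-1 was quantified by ELISA. Activity was fitted bidirectionally relative to the DMSO negative control baseline.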
# [15] = read-out: urokinase plasminogen activator (uPA), PLAU (gene 5328); experiment: BSK_BE3C_uPA: BioMAP Diversity Plus: BE3C Assay for urokinase plasminogen activator (uPA) Biomarker Activity (AID 2283038); conditions: primary human bronchial epithelial cells; actives raise or lower the signal;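 on outcome: uPA protein level quantified by ELISA in cell cultures; uPA read one day after compound addition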
# Method in brief: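 Using confluent primary human lung bronchial epithelial cultures, we dosed chemicals, waited 24 h, then ran a uPA ELISA, fitting bidirectionally against DMSO.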
# [16] = read-out: Urokinase-type plasminogen activator receptor (uPAR), PLAUR (gene 5329); experiment: BSK_BE3C_uPAR: BioMAP Diversity Plus: BE3C Assay for Urokinase-type plasminogen activator receptor (uPAR) Biomarker Activity (AID 2283039); conditions: primary human bronchial epithelial cells; actives raise or lower the signal;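 on outcome: uPAR protein level measured by ELISA on the cells; cells exposed to compound for one day before measurement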
# Method in brief: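 Primary human bronchial epithelial cells were dosed with chemical and harvested 24 h later; uPAR was quantified by ELISA. Activity was fitted bidirectionally against DMSO as negative control and baseline.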
# [17] = biological target: human Vitamin D Receptor (VDR), VDR (gene 7421) (UniProt P11473); experiment: ATG_VDR_TRANS: Attagene TRANS-FACTORIAL HepG2 Assay for human Vitamin D Receptor (VDR) (AID 2283022; active means hit-call score of the fitted dose curve at least 0.9, where 1 is the maximum)
# Sequence of human Vitamin D Receptor (VDR), VDR (gene 7421) (P11473 whole entry, looked up): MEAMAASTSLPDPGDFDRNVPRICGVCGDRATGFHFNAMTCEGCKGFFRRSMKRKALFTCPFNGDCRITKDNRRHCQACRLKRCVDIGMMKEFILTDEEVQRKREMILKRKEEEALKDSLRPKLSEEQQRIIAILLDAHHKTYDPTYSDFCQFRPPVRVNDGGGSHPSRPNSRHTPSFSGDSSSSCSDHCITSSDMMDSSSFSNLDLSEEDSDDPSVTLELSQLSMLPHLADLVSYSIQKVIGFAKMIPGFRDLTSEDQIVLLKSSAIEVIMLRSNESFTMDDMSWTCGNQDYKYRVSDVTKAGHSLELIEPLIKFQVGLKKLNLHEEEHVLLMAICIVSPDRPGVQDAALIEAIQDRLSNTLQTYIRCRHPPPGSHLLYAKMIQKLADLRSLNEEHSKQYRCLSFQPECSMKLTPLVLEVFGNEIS
# Method in brief: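 Multiplexed TRANS reporter in HepG2; 24 h treatment; reporter mRNA by RT-PCR plus capillary electrophoresis; upregulation scored relative to DMSO.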
# [18] = read-out: Vascular endothelial growth factor receptor 2 (Homo sapiens) (UniProt P35968); experiment: BSK_4H_VEGFRII: BioMAP Diversity Plus: 4H Assay for Vascular endothelial growth factor receptor 2 (VEGFR2) Biomarker Activity (AID 2283031); conditions: primary human endothelial cells (HUVEC); actives raise or lower the signal
# Method in brief: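 In this multiplexed HUVEC system, biomarker ELISA was performed after 24 h chemical exposure. Parallel SRB staining (TCA fixation, 560 nm) tracked cytotoxicity; DMSO served as baseline.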
# [19] = read-out: Matrix Metallopeptidase 1 (MMP1), MMP1 (gene 4312); experiment: BSK_BE3C_MMP1: BioMAP Diversity Plus: BE3C Assay for Matrix Metallopeptidase 1 (MMP1) Biomarker Activity (AID 2283024); conditions: primary human bronchial epithelial cells; actives raise or lower the signal
# Method in brief: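 Primary human bronchial epithelial cells were dosed with test chemicals, and MMP1 levels were measured by ELISA 24 h later. Data were fitted bidirectionally against DMSO as the negative control and activity baseline.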
# [20] = read-out: Pselectin, SELP (gene 6403); experiment: BSK_4H_Pselectin: BioMAP Diversity Plus: 4H Assay for Pselectin Biomarker Activity (AID 2283026); conditions: primary human endothelial cells (HUVEC); actives raise or lower the signal
# Method in brief: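 Primary human umbilical vein endothelial cells were exposed to test chemical for 24 h, then cell-surface P-selectin was quantified by ELISA. Activity was fitted bidirectionally against DMSO as negative control and baseline.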
smiles,measurement,setting,value
c1cc2c3c(cccc3c1)CC2,outcome,[1],inactive
same,outcome,[2],inactive
same,outcome,[3],inactive
same,outcome,[4],inactive
same,outcome,[5],inactive
same,outcome,[6],inactive
same,outcome,[7],inactive
same,outcome,[8],inactive
same,outcome,[9],inactive
same,outcome,[10],inactive
same,outcome,[11],inactive
same,outcome,[12],inactive
same,outcome,[13],inactive
same,outcome,[14],inactive
same,outcome,[15],inactive
same,outcome,[16],inactive
CCOP(=S)(NC(C)C)Oc1ccccc1C(=O)OC(C)C (configuration not stated),outcome,[1],inactive
same,outcome,[17],inactive
same,outcome,[3],inactive
same,outcome,[4],inactive
same,outcome,[5],inactive
same,outcome,[6],inactive
same,outcome,[7],inactive
same,outcome,[8],inactive
same,outcome,[18],inactive
same,outcome,[9],inactive
same,outcome,[10],inactive
same,outcome,[11],inactive
same,outcome,[12],inactive
same,outcome,[13],inactive
same,outcome,[14],inactive
same,outcome,[15],inactive
same,outcome,[16],inactive
C=CC(=O)OCC(CC)(COC(=O)C=C)COC(=O)C=C,AC50,[1],3.18 µM (active)
same,outcome,[17],inactive
same,AC50,[3],2.33 µM (active)
same,AC50,[4],2.98 µM (active)
same,AC50,[5],4.07 µM (active)
same,AC50,[6],20 µM (active)
same,outcome,[7],inactive
same,AC50,[8],4.07 µM (active)
same,AC50,[9],3.18 µM (active)
same,AC50,[10],2.45 µM (active)
same,AC50,[11],4.45 µM (active)
same,AC50,[12],9.44 µM (active)
same,AC50,[13],6.86 µM (active)
same,AC50,[14],10.5 µM (active)
same,AC50,[15],4.96 µM (active)
same,AC50,[16],7.24 µM (active)
Cc1c([N+](=O)[O-])cc2c(c1[N+](=O)[O-])C(C)(C)CC2(C)C,AC50,[1],2.03 µM (active)
same,outcome,[17],inactive
same,outcome,[3],inactive
same,outcome,[19],inactive
same,AC50,[4],37.5 µM (active)
same,outcome,[5],inactive
same,outcome,[6],inactive
same,outcome,[7],inactive
same,outcome,[8],inactive
same,AC50,[9],8.05 µM (active)
same,outcome,[10],inactive
same,AC50,[11],20 µM (active)
same,outcome,[12],inactive
same,AC50,[13],13.5 µM (active)
same,AC50,[14],5 µM (active)
same,outcome,[15],inactive
same,AC50,[16],16.1 µM (active)
NC(=O)C(F)(F)C(F)(F)F,outcome,[1],inactive
same,outcome,[17],inactive
same,outcome,[3],inactive
same,outcome,[19],inactive
same,outcome,[20],inactive
same,outcome,[5],inactive
same,outcome,[6],inactive
same,outcome,[7],inactive
same,outcome,[8],inactive
same,outcome,[18],inactive
same,outcome,[9],inactive
same,outcome,[10],inactive
same,outcome,[11],inactive
same,outcome,[12],inactive
same,outcome,[14],inactive
same,outcome,[15],inactive
same,outcome,[16],inactive
c1ccc(OP(Oc2ccccc2)Oc2ccccc2)cc1,outcome,[1],inactive
same,outcome,[2],inactive
same,outcome,[3],inactive
same,outcome,[4],inactive
same,outcome,[5],inactive
same,outcome,[6],inactive
same,outcome,[7],inactive
same,outcome,[8],inactive
same,outcome,[18],inactive
same,outcome,[9],inactive
same,outcome,[10],inactive
same,outcome,[11],inactive
same,outcome,[12],inactive
same,outcome,[13],inactive
same,outcome,[14],inactive
same,outcome,[15],inactive
same,outcome,[16],inactive
O=C(O)C(F)(F)OC(F)(F)C(F)(F)OC(F)(F)C(=O)O,outcome,[1],inactive
same,outcome,[17],inactive
same,outcome,[3],inactive
same,outcome,[19],inactive
same,outcome,[20],inactive
same,outcome,[5],inactive
same,outcome,[6],inactive
same,outcome,[7],inactive
same,outcome,[8],inactive
same,outcome,[9],inactive
same,outcome,[10],inactive
same,outcome,[11],inactive
same,outcome,[12],inactive
same,outcome,[14],inactive
same,outcome,[15],inactive
same,outcome,[16],inactive
O=C(O)C(F)(F)C(F)(F)C(=O)O,outcome,[1],inactive
same,outcome,[17],inactive
same,outcome,[3],inactive
same,outcome,[19],inactive
same,outcome,[5],inactive
same,outcome,[6],inactive
same,outcome,[7],inactive
same,outcome,[8],inactive
same,outcome,[18],inactive
same,outcome,[9],inactive
same,outcome,[10],inactive
same,outcome,[11],inactive
same,outcome,[12],inactive
same,outcome,[14],inactive
same,outcome,[15],inactive
same,outcome,[16],inactive
